Measurements reported in PubChem BioAssay AID504900 (The Scripps Research Institute Molecular Screening Center, 2011).
This is one part of the list. A number with no mark means an inactive call. Rule as the data show it: active = inhibition above about 32%; inactive = the rest.

Target: Mu-type opioid receptor (Homo sapiens) + Delta-type opioid receptor (Homo sapiens) (UniProt P35372+P41143)
Assay: inverse agonists of MOR-DOR heterodimerization, confirmation, cell-based, luminescence (AID 504900);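 also: 0% = cells with DMSO and 100% = wells lacking cells with DMSO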
Details: cells expressing OPRM1/OPRD1 heterodimer, at 9.3 µM, hits give high values

Sequence of Mu-type opioid receptor (Homo sapiens) + Delta-type opioid receptor (Homo sapiens) (P35372 whole entry, looked up): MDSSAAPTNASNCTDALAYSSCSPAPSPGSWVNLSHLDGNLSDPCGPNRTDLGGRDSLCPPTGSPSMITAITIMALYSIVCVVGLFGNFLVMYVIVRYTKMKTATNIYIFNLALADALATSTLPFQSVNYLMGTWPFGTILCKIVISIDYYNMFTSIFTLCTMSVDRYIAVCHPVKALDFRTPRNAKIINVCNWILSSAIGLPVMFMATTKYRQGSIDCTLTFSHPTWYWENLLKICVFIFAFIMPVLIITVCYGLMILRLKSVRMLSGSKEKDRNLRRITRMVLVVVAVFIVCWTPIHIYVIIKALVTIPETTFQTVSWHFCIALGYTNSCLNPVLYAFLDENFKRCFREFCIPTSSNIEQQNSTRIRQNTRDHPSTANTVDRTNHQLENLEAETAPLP
Sequence of Mu-type opioid receptor (Homo sapiens) + Delta-type opioid receptor (Homo sapiens) (P41143 whole entry, looked up): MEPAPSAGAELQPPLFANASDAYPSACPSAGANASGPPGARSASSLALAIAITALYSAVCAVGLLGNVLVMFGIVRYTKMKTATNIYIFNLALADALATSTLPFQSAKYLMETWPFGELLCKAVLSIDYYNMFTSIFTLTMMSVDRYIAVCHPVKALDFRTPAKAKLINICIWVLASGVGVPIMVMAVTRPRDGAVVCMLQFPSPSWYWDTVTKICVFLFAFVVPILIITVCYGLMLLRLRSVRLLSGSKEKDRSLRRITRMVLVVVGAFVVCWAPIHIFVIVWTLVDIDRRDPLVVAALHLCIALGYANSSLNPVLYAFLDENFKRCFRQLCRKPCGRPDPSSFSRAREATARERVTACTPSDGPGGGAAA

| Compound | inhibition [%] |
| --- | --- |
| CC1=CC(=Cc2sc3ccccc3[n+]2C)C=C(C)O1 | -2.66 |
| CCOC(=O)c1c(N)n(CCN2CCOCC2)c2nc3ccccc3nc12 | 3.09 |
